This is an account of results in article PMC12136788.

Substitutions are numbered along the chain they refer to. In all, about 24,000 sequences were measured (“enrichment r”: median about 0.99, highest 2% from about 3.7 on). For the sample, the highest values were picked, then their nearest neighbours and some sequences at random.

The chains are these.
T1: UNK ZnF1-3 (human, UniProt Q9C0B0 31-174)
T1 sequence: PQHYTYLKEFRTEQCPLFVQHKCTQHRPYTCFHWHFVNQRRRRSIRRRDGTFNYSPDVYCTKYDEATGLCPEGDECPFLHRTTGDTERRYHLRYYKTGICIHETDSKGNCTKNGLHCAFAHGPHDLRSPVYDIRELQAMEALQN

B1: chr7:148083511:148083512:+_ENSMUSG00000025487_ENSMUST00000026560|mus_mus|FALSE|FALSE (ssRNA)
RNA: GGGAGUUCUACAGUCCGACGAUCCAAAUCCAGCACUCGCGGCUGCACCCACGUCAUGUGAACCCGCUUGUCCACCUCGUCUAUGCUGCCUCUCACCAGCCCCACCGAGAGUGCCUUCAUCACCAGCAACUCCACCUUGUUGACCAACAGAGGAUUGAGCAUCA
B2: 104840732_104840852_1265_3pUTR_ENSMUSG00000021710_ENSMUST00000109315|mouse|control|control (ssRNA)
RNA: GGGAGUUCUACAGUCCGACGAUCGACCACCUCAAUGGGAAAGUACUCCUUGAGGGACUCCUGGUCCACAGAGUACUUGAGCUCCUCUGUCUGGGUCAUGUAGUAAUGGAGGUCCCAUGCGUUGAUCUUCCCGUCGUAUGCAAACAACAGAGGAUUGAGCAUCA
B3: chr15:63447868:63447869:-_ENSG00000185088_ENST00000411926|hu_hu|FALSE|FALSE (ssRNA)
RNA: GGGAGUUCUACAGUCCGACGAUCCCCUUCUGUGAGUCUGGCCUUUCCUCCUGUAGGCUGGCACAACACUGUUGAACAACCUACACAAAGAACCACUGUCUGAGCAUGGCUGAAAACCGUGGUGAUCUUGUAGCAACCUGGACACAACAGAGGAUUGAGCAUCA
B4: chr3:148479741:148479742:-_ENSMUSG00000028184_ENSMUST00000106128|mus_mus|motif|central (ssRNA)
RNA: GGGAGUUCUACAGUCCGACGAUCACAAUGCAGGCCUACAGAAAAACAAAACAAAACAAAAACAAAAACCGGUAGGGCCCGGUUUACAGACUCAGUUCACCAACUGCCGCAAGGAACAUGGCCGGGAGGGAGGGUCUCUUGUUUCAACAGAGGAUUGAGCAUCA
B5: chr2:175006660:175006661:-_ENSG00000138430_ENST00000344357|hu_mus|motif|central (ssRNA)
RNA: GGGAGUUCUACAGUCCGACGAUCUAGAAUGGGCCCAAUCAUCUCCUCGUCCUUCAGCUGGAGCUCCUCGUGAAUUAUCUCGGUGUCUCGGAUGGGAUCUACACUUCCUUCAACAUGCGUGAUAUCAUCGUCUUCAAAAGCACGCAACAGAGGAUUGAGCAUCA
B6: chr17:56552419:56552420:-_ENSMUSG00000013236_ENSMUST00000086828|mus_mus|mus_mus_mus_hu_False|38_98 (ssRNA)
RNA: GGGAGUUCUACAGUCCGACGAUCAAAAAAUACACUAUAAAAAAAAAAUGAAAUGUCACGGGAUACAGUUACACUGAGAGUUUUAAAAGAAAGCUGGAAAAAAAAUGCAGCCCAGUGUCCCCAGGCUGCAGAGCGGGGAGGAGCCAACAGAGGAUUGAGCAUCA
B7: chr17:56552419:56552420:-_ENSMUSG00000013236_ENSMUST00000086828|mus_mus|mus_mus_mus_hu_False|38_88 (ssRNA)
RNA: B6 RNA with A38U, A39U, U48A, G49A, A50G, U53A, G54A, U55A, C56A
B8: chr17:56552419:56552420:-_ENSMUSG00000013236_ENSMUST00000086828|mus_mus|mus_mus_mus_hu_False|1_38 (ssRNA)
RNA: B6 RNA with A38U, A39U, A138C, G139A, C143G
B9: chr17:56552419:56552420:-_ENSMUSG00000013236_ENSMUST00000086828|mus_mus|mus_mus_mus_hu_False|38_38 (ssRNA)
RNA: B6 RNA with A38U, A39U
B10: 154963464_154963584_1656_3pUTR_ENSMUSG00000042751_ENSMUST00000043313|mouse|control|control (ssRNA)
RNA: GGGAGUUCUACAGUCCGACGAUCCUGGUUGGCAGAGAACCCACUCAAUGCUACUGGUCAGACACACAGCAUCAAGACCACGAUCAUCUGAAACCAGGGACUCAAAUUCUGAGAAACCCUACUCUUCCCAGACUUAUGUACCAGCAACAGAGGAUUGAGCAUCA
B11: chr8:145151508:145151509:+_ENSG00000179091_ENST00000318911|hu_hu|FALSE|FALSE (ssRNA)
RNA: GGGAGUUCUACAGUCCGACGAUCACCUUCCCGCAGUGACACCCCGGUGGGUGGCUCGCAGUAGCCCGUGAGCAGGGAGAAGACGUAGUCCUCACCACCAUGCCUAGCUCGCACGAUGUAGCUGAGGUCAGGGGGCAAUGCUCCCAACAGAGGAUUGAGCAUCA
B12: 35238635_35241177_7885_CDS_ENSMUSG00000029104_ENSMUST00000080036|mouse|control|control (ssRNA)
RNA: GGGAGUUCUACAGUCCGACGAUCCUGGCCCAGCUUGUAGCUCAUGUUGCCUGGCUCCCGCUCUGGGUUGAUCUGCAGCAGCAGCUUGUCAUGGCUGAUAAGAGCACCUGUAGUAGCUGGUAACAGAGAAGGGACAGGAUCCCACAACAGAGGAUUGAGCAUCA
B13: chr8:13020401:13020402:+_ENSMUSG00000031442_ENSMUST00000123811|mus_hu|FALSE|FALSE (ssRNA)
RNA: GGGAGUUCUACAGUCCGACGAUCUGAUUCCGCACCCUGGAGGUCUGGCCAGUGACGGCUACAAGCCGCUGGGAGGGUAGCGUGAGGGGAAUGCAGCCACGCCUGCCUCCACUGUGCUGGGGCUGGGAACCGUGAGGCUGUGAGCAACAGAGGAUUGAGCAUCA
B14: chr9:4385736:4385737:+_ENSMUSG00000041124_ENSMUST00000047173|mus_hu|FALSE|FALSE (ssRNA)
RNA: GGGAGUUCUACAGUCCGACGAUCAUAUUUUGGGUUGGAAAAUUCUUUACUGAGUGUGGGGGGGUGUUGAGGAGGUAUGCAUUGCACAGUAGCAACCUUUUCCCCACCCCAGUUUUGACAACCCAACAUGUCUCCAGACAUCACCAACAGAGGAUUGAGCAUCA
B15: chr2:27535424:27535425:-_ENSG00000115204_ENST00000380044|hu_mus|FALSE|FALSE (ssRNA)
RNA: GGGAGUUCUACAGUCCGACGAUCUUUGGCCCAAUUGUCCUGGGCUGACAUUCCAUUGAGUAUCCCGACCAGUGGGAGAAAGCAGCCUAGGAAACAUGGGGCAAAGCCCCCCUGAUCUAACAACAUCUUCUUCAGUGCAUGCACCAACAGAGGAUUGAGCAUCA
B16: chr2:17897474:17897475:-_ENSG00000163029_ENST00000351948|hu_mus|FALSE|FALSE (ssRNA)
RNA: GGGAGUUCUACAGUCCGACGAUCUAUUGCUUCCAGAAGAGCUGGAACAUGAGGACCAAAUCUUUUUAGUCGAUCAGUUUUACUAUCUUUCAGUUCUUUCAAUUGUCUCUGAUUAUAGUUGAGUGCAUGUCUCACUUCUAUAUCCAACAGAGGAUUGAGCAUCA
B17: 8890394_8891644_3383_CDS_ENSG00000134313_ENST00000427284|human|control|control (ssRNA)
RNA: GGGAGUUCUACAGUCCGACGAUCACCCUCAUGUAGAGGGAGCGGGGGGUACGCCAGUCCUCCAAUACUGAUCUGCUCUCUGGCAGCACGAACAUCUGCAAUAAUUUCCCGUAGUUUGGGAUCUAGGUUUACAGUGCAUGGCAACAACAGAGGAUUGAGCAUCA
B18: chr4:2840174:2840175:+_ENSG00000087266_ENST00000503393|hu_hu|motif|central (ssRNA)
RNA: GGGAGUUCUACAGUCCGACGAUCGAACUACGAUACAGCCAAACAAUGGAAGUUUUUAGCAAUGAACAUGCACAAACGGUACGGCGCACAGCAACAUGAAUAAAUCUCACAGACAUAAUAACGAGCCAAAGAAGCCAGCUGCCACAACAGAGGAUUGAGCAUCA
B19: chr17:56552419:56552420:-_ENSMUSG00000013236_ENSMUST00000086828|mus_mus|mus_mus_mus_hu_False|28_38 (ssRNA)
RNA: B6 RNA with A38U, A39U, C107U, A108U, C112A, G114A, U115A
B20: chr17:56552419:56552420:-_ENSMUSG00000013236_ENSMUST00000086828|mus_mus|mus_mus_mus_hu_False|38_48 (ssRNA)
RNA: B6 RNA with A38U, A39U, G88A, G92A, C93U, U94A, G95A
B21: chr17:56552419:56552420:-_ENSMUSG00000013236_ENSMUST00000086828|mus_mus|mus_mus_mus_hu_False|8_38 (ssRNA)
RNA: B6 RNA with A38U, A39U, C128A, A129G, G130U, A131G, G132C, C133G, G135A, G136A
B22: chr17:56552419:56552420:-_ENSMUSG00000013236_ENSMUST00000086828|mus_mus|mus_mus_mus_hu_False|18_38 (ssRNA)
RNA: B6 RNA with A38U, A39U, U117G, C119A, C120G, C121G, A122C, G123A, C125G, U126G

This assay has as its target T1, UNK ZnF1-3. Kind of assay: nsRBNS (natural sequence RNA bind-n-seq); RBNS binding buffer (assumed for nsRBNS): 25 mM Tris pH 7.5, 150 mM KCl, 3 mM MgCl2, 0.01% Triton X-100, 500 ug/ml BSA, 20 U/ml SUPERase-In, 4 C; UNK is unkempt and MSI1 is Musashi-1; names of the RNAs are library labels; protein concentration not given here; high values mean tight binding.
B1 yielded a binding signal of 0.937 enrichment R.

B2: the binding signal was 0.691 enrichment R.

For the molecule B3, the binding signal amounted to 0.955 enrichment R.

B4 yielded a binding signal of 2.06 enrichment R.

With B5, the binding signal was 0.77 enrichment R.

Molecule B6 returned a binding signal of 7.57 enrichment R.

In turn, B7 came in with a binding signal of 13.5 enrichment R.

B8 gave a binding signal of 5.3 enrichment R.

Consider B9, for which the binding signal stood at 5.93 enrichment R.

Molecule B10 returned a binding signal of 1.29 enrichment R.

As for B11, the binding signal stood at 1.01 enrichment R.

Molecule B12 had a binding signal of 1.21 enrichment R.

In the case of B13, the binding signal stood at 1.36 enrichment R.

In turn, B14 registered a binding signal of 0.462 enrichment R.

Molecule B15 had a binding signal of 0.82 enrichment R.

B16 returned a binding signal of 0.468 enrichment R.

As to B17, the binding signal is 0.796 enrichment R.

Molecule B18 had a binding signal of 2.12 enrichment R.

In turn, B19 returned a binding signal of 5.83 enrichment R.

With B20, the binding signal worked out at 12.3 enrichment R.

In turn, B21 registered a binding signal of 6.02 enrichment R.

Molecule B22 returned a binding signal of 5.96 enrichment R.
